Bioassay records deposited in PubChem by National Center for Advancing Translational Sciences (NCATS).
Sampled rows, rich in hits. Any-hit rate of the full collection: about 2.4%.
Pol beta inh – DNA polymerase beta (human) inhibition; Potency, µM (doses to about 114 µM), for inactives: top-dose activity change, negative = inhibition, hits mostly inhibitors; actives 1.3% (n = 340,000); Pol beta primer extension/strand displacement, fluorescence kinetic; further: on the % scale 0 is the no-effect control and ±100 the full control effect
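Enzyme-only controls used 10 nM Pol beta; buffer lacking enzyme served as negative control. Compound preincubated 15 min, then 50 nM substrate added; 0 and 10 min reads at room temperature.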
POLI inh – inhibitors of human DNA polymerase iota. Pol iota fluorescent replication assay, 10 min. Potency, µM (series often up to 115 µM), without a hit: top-dose activity, negative = inhibition, actives largely listed as inhibitors. actives 1% (n = 390,000)
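Pol iota at 10 nM preincubated 15 min with compounds at room temperature; reaction started with fluorescent substrate, 50 nM final. Fluorescence read kinetically at 0 and 10 min; buffer-only wells as negative control.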
GLS inh – glutaminase GLS (human) inhibition | AID 624170 | actives 0.21% (n = 410,000) | GLS enzymatic activity, qHTS titration | Potency, µM (series often up to 45.5 µM), for the others: at the highest dose activity change, negative = inhibition, usual class: inhibitors; further: on the % scale 0 is the no-effect control and ±100 the full control effect
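Compounds were pin-transferred onto hKGA, after which L-glutamine (1 mM solution) and a detection mix of glutamate oxidase, HRP and Amplex Red were added. Initial and 30 min RT fluorescence reads were collected.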
APEX1 inh – inhibitors of human APE1 endonuclease | P27695 | recombinant APE1, TAMRA/BHQ-2 abasic DNA cleavage fluorescence | Potency, µM (highest dose often 65.8 µM), without a hit: top-dose activity change, negative = inhibition, usual class: inhibitors | actives 0.35% (n = 350,000);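 further: plate controls were vehicle for no effect and reference inhibitor for full effect; nearly all actives have a fitted effect of over 55% in size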
Target sequence (P27695 whole entry, looked up): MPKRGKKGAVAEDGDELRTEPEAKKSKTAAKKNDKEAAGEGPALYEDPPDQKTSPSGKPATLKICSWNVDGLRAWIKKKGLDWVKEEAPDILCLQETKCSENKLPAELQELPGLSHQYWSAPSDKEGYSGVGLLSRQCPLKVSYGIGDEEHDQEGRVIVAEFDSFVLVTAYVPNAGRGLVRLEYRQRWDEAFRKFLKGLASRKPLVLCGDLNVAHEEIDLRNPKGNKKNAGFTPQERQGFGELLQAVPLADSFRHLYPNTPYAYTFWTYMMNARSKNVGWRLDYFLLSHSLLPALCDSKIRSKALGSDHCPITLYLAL
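APE1 at 0.75 nM preincubated 15 min at room temperature with compound. Reaction then started with 50 nM double-stranded THF-abasic substrate labelled with TAMRA/BHQ-2, and 525/598 nm fluorescence read kinetically. Activity taken as third-minus-first read difference, normalized to DMSO and NSC13755 controls.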
Pol eta inh-1 – DNA polymerase eta (human) inhibition; actives 1.2% (n = 390,000); Q9Y253; Potency, µM (series often up to 114 µM), without a hit: at the highest dose activity change, negative = inhibition, hits mostly inhibitors; recombinant Pol eta, fluorescent DNA replication assay; further: on the % scale 0 is the no-effect control and ±100 the full control effect
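Fluorescent replication assay: 50 nM final substrate added after a 15 min room-temperature compound preincubation with 10 nM enzyme. Signal taken at 0 min and again at 10 min.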
Pol kappa inh-1 – inhibitors of human DNA polymerase kappa; purified Pol kappa, fluorescent DNA synthesis assay, 10 min; Q9UBT6; Potency, µM (series often up to 107 µM), for inactives: at the top dose activity, negative = inhibition, actives largely listed as inhibitors; actives 0.53% (n = 400,000); further: on the % scale 0 is the no-effect control and ±100 the full control effect
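Pol kappa 10 nM + cpd, 15 min RT; start w/ substrate 50 nM final; fluorescence kinetic read, 0 and 10 min. Neg ctrl: buffer, no enzyme.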
Pol kappa inh-2 – Pol kappa (human) inhibition, cherry-pick confirmation; actives 76% (n = 920); Potency, µM, most hits filed as inhibitors; purified Pol-kappa, fluorescent strand-displacement substrate; shares compounds with Pol eta inh-1
Pol eta inh-2 – confirmation of human DNA polymerase eta inhibitors | shares compounds with Pol eta inh-1 | Pol eta primer extension, TAMRA/BHQ fluorescence, 10 min | Potency, µM, usual class: inhibitors | actives 64% (n = 2,600)
Starred values were filed as active, the others as inactive; ? = inconclusive; . = no result shown; [ ] = another dose, or the depositor's remark. The call rests on the fitted dose curve; in most records, active means well fitted curve in the direction sought with a large enough effect; inconclusive means small, poorly fitted or top-dose-only effect, or another doubt; inactive means no such curve, though single readings can be large; an effect the other way counts as inactive or inconclusive. Potency means the concentration at half of the fitted maximal effect.

SMILES	Pol beta inh	POLI inh	GLS inh	APEX1 inh	Pol eta inh-1	Pol kappa inh-1	Pol eta inh-2	others
CC(C)Sc1ncc(Cl)c(C(=O)N(Cc2ccc(N(C)C)cc2)C2CCS(=O)(=O)C2)n1 (stereo unspecified)	?	?	15.4%	.	79.4µM*	-22.4%	?	Pol kappa inh-2=?
Cc1cccc(Oc2ccc3c(c2)Oc2ccccc2NC3=O)c1	12.6µM*	70.8µM*	-24.0%	.	50.1µM*	?	?
CCCn1c(SCC(=O)NCCc2ccccc2)nnc1-c1ccccn1	-2.0%	5.0%	-7.9%	-2.6%	-10.7%	-0.7%	.
Cc1ccoc1C(=O)NCc1occc1C(=O)O	-26.5%	?	?	?	6.31µM*	?	30.1*
Cc1cc2c(SCC(=O)Nc3cccc(O)c3)ncnc2s1	.	?	-2.8%	.	22.4µM*	89.1µM*	75.7*	Pol kappa inh-2=21.2*
CO[C@H]1COC(=O)[C@@H](Cc2ccccc2)NC(=O)[C@@H](C)COC(=O)CCC[C@@H]1C	.	.	.	2.7%[12.4 µM]	.	.	.
CC1=CCC(C(=O)O)C(C(=O)NC2CCCCC2)C1 (stereo unspecified)	28.2µM*	?	35.1%	11.3%	20µM*	-41.2%	84.9*	Pol kappa inh-2=84.4*
O=C(/C=C/c1ccco1)Nc1cccc(NC(=O)/C=C/c2ccco2)n1	25.1µM*	35.5µM*	-1.3%	?	20µM*	-29.8%	?
COCCCNC(=O)c1c[nH]c2ccc(S(=O)(=O)N(C)c3ccccc3C)cc2c1=O	1.1%	53.3%	-1.9%	33.6%	-24.6%	-0.4%	.
Cc1ccc(S(=O)c2ccc([N+](=O)[O-])c3nonc23)cc1 (stereo unspecified)	.	.	?	.	14.1µM*	.	33.8*	Pol kappa inh-2=?
CCC1=[N+](C)c2cccc3cccc(c23)N1C	?	44.3%	-1.0%	-13.2%	-12.4%	-10.9%	.
COc1ccc(-c2nc3nc(C)cc(Nc4cccc(C(F)(F)F)c4)n3n2)cc1	?	-17.2%	8.1%	37.7%	?	-7.2%	.	Pol kappa inh-2=18.9*
Cc1cccc(C(=O)NCC(=O)N2CCCC2)c1	10.2%	11.3%	-0.8%	-3.5%	-10.7%	0.3%	.
CCOC(=O)C1=c2s/c(=C\c3ccncc3)c(=O)n2C(N)=C(C(=O)OC)C1c1ccncc1 (stereo unspecified)	30.0%	1.5%	-6.7%	-1.0%	-24.0%	-0.2%	.
O=C(CNC(=O)c1cccc([N+](=O)[O-])c1)NC1CCCc2ccccc21 (stereo unspecified)	.	-21.6%	-8.8%	7.5%	-7.6%	-13.4%	.
Cc1ccccc1C(=O)Nc1ccccc1NC(=O)c1ccccc1Br	19.5%	52.2%	1.5%	6.7%	-4.7%	2.9%	.
Cc1ccccc1N/N=C/c1sc(=O)n(Cc2cccc(C(=O)O)c2)c1Cl	?	?	-25.7%	-2.5%	?	-41.7%	?
CCOC(=O)N1CCN(C(=O)Cn2ncc3ccccc32)CC1	20µM*	?	4.4%	?	?	?	?
O=C(Nc1nnc(S(=O)(=O)N2CCOCC2)s1)c1ccccc1	?	?	-19.4%	-25.9%	39.8µM*	?	?	Pol kappa inh-2=37.7*
Cc1ccn2cc(-c3ccc(O)c(O)c3)nc2c1	10µM*	14.1µM*	?	-15.8%	22.4µM*	20µM*	?
COC/C=C/C1=CC2=CC(=O)C(C)(OC(=O)C3CCCC3)C(=O)C2=CO1 (stereo unspecified)	39.8µM*	?	?	?	20µM*	50.1µM*	47.8*
Cc1ccc(-n2nc(C(=O)Nc3ccc(C)c(F)c3)c(=O)n(C)c2=O)cc1	?	22.9%	-0.5%	.	-10.1%	-6.8%[60.1 µM]	.
